High-throughput results as filed in PubChem BioAssay.
Shown are actives, neighbours in structure and some others; about 4.7% of the full set was active somewhere.
SARS 3CLpro inh: SARS-CoV 3CLpro protease inhibitors, primary screen, biochemical, quenched FRET. inhibition, % at 6 µM. Replicase polyprotein 1ab (Severe acute respiratory syndrome coronavirus), P0C6X7. hit rate 0.14% among 290,000. recombinant SARS-CoV 3CLpro, quenched FRET peptide cleavage; in the data active = inhibition above about 12%
RecA intein inh: Mtb RecA intein splicing inhibitors, primary screen, biochemical, fluorescence, HTS | cell-free RecA intein splicing | inhibition, % (test concentration not listed) | hit rate 0.75% among 290,000; in the data active = inhibition above about 30%
Mtb FBA inh: Mtb FBA enzyme inhibitors, primary screen, biochemical, fluorescence, strain H37Rv | Fructose-bisphosphate aldolase (Mycobacterium tuberculosis (strain ATCC 25618 / H37Rv)), … | purified M. tuberculosis FBA, fluorescence read-out | hit rate 2.3% among 360,000 | inhibition, % at 1 µM; in the data active = inhibition above about 27%
Target sequence (P9WQA3 whole entry, looked up): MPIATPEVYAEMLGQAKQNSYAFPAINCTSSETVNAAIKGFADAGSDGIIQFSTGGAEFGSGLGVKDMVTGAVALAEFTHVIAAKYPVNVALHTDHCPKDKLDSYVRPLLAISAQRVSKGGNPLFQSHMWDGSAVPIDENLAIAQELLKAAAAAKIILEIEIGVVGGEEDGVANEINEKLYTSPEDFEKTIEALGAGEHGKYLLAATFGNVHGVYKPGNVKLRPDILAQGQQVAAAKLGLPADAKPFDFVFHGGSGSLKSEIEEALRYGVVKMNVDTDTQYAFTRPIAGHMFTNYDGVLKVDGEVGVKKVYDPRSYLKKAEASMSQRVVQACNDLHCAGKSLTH
CCHFV vOTU inh: CCHFV vOTU protease inhibitors, primary screen, biochemical, Pep-AMC substrate, fluorescence | Crimean-Congo hemorrhagic fever virus L polyprotein viral ovarian tumor (vOTU) protease … | inhibition, % at 11.5 µM | hit rate 0.55% among 370,000
VHR inh abs: VHR1 phosphatase inhibitors, primary screen, biochemical, absorbance, uHTS. inhibition, % at 13.3 µM. recombinant VHR phosphatase, pNPP absorbance. hit rate 0.52% among 290,000. Dual specificity protein phosphatase 3 (Homo sapiens), P51452; in the data active = inhibition above about 50%
Target sequence (P51452 whole entry, looked up): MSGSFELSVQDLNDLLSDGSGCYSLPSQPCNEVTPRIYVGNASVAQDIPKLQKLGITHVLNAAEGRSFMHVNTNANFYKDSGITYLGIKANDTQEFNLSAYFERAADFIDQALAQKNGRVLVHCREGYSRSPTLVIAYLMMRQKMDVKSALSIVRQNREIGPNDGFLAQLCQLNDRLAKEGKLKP
GDH-TPI inh: GDH-TPI coupling enzyme inhibitors, primary screen, artefact control for M. tuberculosis FBA inhibitor project, biochemical, absorbance, full deck | GDH-TPI coupled enzyme counterscreen, NADH absorbance | hit rate 1.2% among 360,000 | inhibition, % at 4.8 µM
GFP chromo cs: counter-screen: blocks GFP chromophore formation, dose response, counter-screen, biochemical, fluorescence, homogeneous; shares compounds with RecA intein inh; cell-free GFP chromophore formation; hit rate 83% among 2,100; EC50, µM; call rule not given here
Hits are given with their value; - = inactive; . = not tested or not shown. Cut-off read from the data, not from the text of the source, unless noted: active = inhibition above about 30%; inactive = the rest.

SMILES	SARS 3CLpro inh	RecA intein inh	Mtb FBA inh	CCHFV vOTU inh	VHR inh abs	GDH-TPI inh	GFP chromo cs
Cc1cc(=O)oc2c(C)c(OC(C)C(=O)NC(Cc3c[nH]c4ccc(O)cc34)C(=O)O)ccc12 (stereo unspecified)	-	-	-	-	-	-	.
O=C(Nc1ccc(Cl)cc1)/C(=C/c1cccc(O)c1)c1nc2ccccc2s1	-	46	-	-	-	-	21
S=C1Cc2ccccc2N1	-	88	-	100	-	-	1.2
CC(C)(C)OC(=O)NCCc1nnc(S(=O)(=O)Cc2ccc(Cl)cc2Cl)o1	-	85	-	-	-	-	-
COc1ccc(NC(=S)Nc2ccc3c(c2)c(=O)n(C)n3-c2ccccc2)cc1	.	.	-	-	.	-	.
Cc1ccc(NC(=O)c2nc(S(=O)(=O)Cc3ccccc3)ncc2Cl)cc1	-	66	-	-	-	-	40
CCOC(=O)c1sc(NC(=O)C(C)C)c(C#N)c1C	-	.	-	-	-	-	.
CC1(C)NC(=O)N(CCCCOc2ccccc2[N+](=O)[O-])C1=O	-	-	.	.	-	.	.
Cc1[nH]n(-c2ccccc2)c(=O)c1/C=N/NC(=O)c1ccc(O)cc1O	-	41	-	.	-	36	2.8
CCOC(=O)Cc1[nH]nc2c1C(c1cccc(OC)c1OC)C(C#N)=C(N)O2 (stereo unspecified)	-	45	-	-	-	-	-
O=C1/C(=C\c2cc([N+](=O)[O-])ccc2O)SC(=S)N1Cc1ccc(Cl)cc1	-	52	-	-	-	-	35
CCOc1ccc(-n2c(COc3ccccc3)nnc2SCC(=O)Nc2ccc3c(c2)OCCO3)cc1	.	.	.	-	.	.	.
COc1cc(C=C2C(=O)c3ccccc3C2=O)ccc1O	-	46	-	-	-	-	-
CC(C)(C)NC(=O)C(c1ccc(Cl)cc1)N(Cc1ccco1)C(=O)CCl (stereo unspecified)	-	69	-	-	-	-	22
COCCCNC(=S)N1CCN(C(c2ccccc2)c2ccccc2)CC1	-	-	-	-	-	-	.
CCNc1nc(N)c(C(=O)C23CC4CC(CC(C4)C2)C3)s1	-	-	-	-	-	-	.
COc1ccc(NC(=O)CSc2c3c(nc4cc(Cl)ccc24)CCCC3)cc1OC	-	-	-	-	-	-	29
CCOC(=O)C1=CCN(S(=O)(=O)c2ccc(Cl)cc2)C1c1ccc(Cl)c(Cl)c1 (stereo unspecified)	.	.	.	-	.	.	.
COC(=O)[C@]12C[C@H](CC(=O)NCc3ccccc3)C(=O)N(Cc3ccccc3)C1=C[C@H](C1CCCC1)O[C@@H]2C	.	.	.	-	.	.	.
Cc1ccc(-n2nc(C)c3c2OC(N)=C(C#N)C3c2ccc(C)o2)cc1 (stereo unspecified)	-	80	-	-	-	-	17
Cc1noc2ncnc(Sc3ccc(Br)cc3)c12	-	37	-	-	-	-	31
Cc1ccc(S(=O)(=O)NCCC(=O)Nc2ccncc2)cc1C	.	-	-	-	.	-	.
COc1ccccc1NC(=O)CN1CC(=O)Nc2ccccc21	-	-	-	-	-	-	.
COc1ccc(OC)c(S(=O)(=O)N2CCCCC2C(=O)N2CCCN(C)CC2)c1 (stereo unspecified)	.	.	.	-	.	.	.
CCC(C)(C)c1ccc(OCCN2C(=O)NC(C)(C)C2=O)cc1	-	-	-	-	-	-	.
SMILES	SARS 3CLpro inh	RecA intein inh	Mtb FBA inh	CCHFV vOTU inh	VHR inh abs	GDH-TPI inh	GFP chromo cs
Cc1ccccc1OCC(=O)Nc1ccc2c(c1)C(=O)N(CCC(=O)O)C2=O	-	-	-	-	-	-	.
O=C(c1cccc(C(F)(F)F)c1)C1CCCN(Cc2ncc[nH]2)C1 (stereo unspecified)	-	38	-	-	-	-	-
O=C1/C(=C\c2cccc(O)c2O)SC(=S)N1Cc1ccccc1	-	36	-	-	-	-	39
CCC(=O)Nc1c(C)nn(C(=O)CC)c1C	-	57	-	-	-	-	-
CCc1nc2ccc(C(=O)N3CCN(S(=O)(=O)CC)CC3)cn2c1N(CC)C(=O)NCCc1ccccc1	.	.	-	-	.	-	.
CCOc1ccccc1C1C(C#N)=C(N)Oc2n[nH]c(CC)c21 (stereo unspecified)	-	32	-	-	-	-	33
Cc1c(OCC(=O)Nc2cccnc2)ccc2c3c(c(=O)oc12)CCC3	-	94	-	-	-	-	10
Cc1[nH][nH]c(=O)c1C(c1cc2c(cc1Br)OCO2)c1c(C)[nH][nH]c1=O	-	95	-	-	-	-	0.72
CCOc1ccc(NS(=O)(=O)c2ccc(-c3coc(C)n3)cc2)cc1	-	-	-	-	-	-	.
CC(=O)NCCn1c(SCc2ccccc2C)nc2ccccc2c1=O	-	32	-	-	-	-	-
CCCCCOc1ccc(/C=c2\sc3nc(=O)c(-c4ccccc4)nn3c2=O)cc1OC	-	-	-	-	-	-	.
CCOC(=O)c1c(C)oc2c1c1c(c3ccccc32)OCN(CCCC(=O)O)C1	-	90	-	-	-	-	20
CCS(=O)(=O)c1ncc(Cl)c(C(=O)Nc2ccc(S(=O)(=O)N(C)c3ccccc3)cc2)n1	-	97	-	-	-	-	1.6
CC1=C(CC(=O)c2ccc(Cl)cc2)C(=O)c2ccccc2C1=O	-	68	-	-	-	-	11
O=C(CSc1c2c(nc3cc(Cl)ccc13)CCCC2)NCc1ccco1	-	30	-	-	-	-	-
Cc1cc(C(N)=O)c2ccccc2n1	-	-	-	-	-	-	.
Cc1cccc2cc(CN(CC3CCCO3)C(=O)c3cccnc3)c3nnnn3c12 (stereo unspecified)	-	-	-	-	-	-	.
CN(C)C1=NCCN1CCCCc1ccccc1	.	.	-	-	.	-	.
Cc1ccccc1CS(=O)(=O)c1ncc(Cl)c(C(=O)Nc2ccc(F)cc2)n1	-	34	-	-	-	-	8.6
CCCCc1cc(=O)oc2cc(OCC(=O)NCc3ccccn3)ccc12	-	-	-	-	-	-	.
